For some of these results: Entries with a potency or affinity are not part of this list.

What all share (design): scale not given: direction of the effect not stated beside the values
The target of experiment [1] is Protein translocase subunit SecA (Escherichia coli (strain K12)) (UniProt P10408). Put plainly: Assay to Identify E. coli SecA ATPase Inhibitors. The format is functional. The settings on record: 30 µM.
Experiment [2] addresses T1, Ubiquitin-activating enzyme e1, putative (Leishmania donovani (strain BPK282A1)) (UniProt E9BSI1).
T1 sequence (whole entry): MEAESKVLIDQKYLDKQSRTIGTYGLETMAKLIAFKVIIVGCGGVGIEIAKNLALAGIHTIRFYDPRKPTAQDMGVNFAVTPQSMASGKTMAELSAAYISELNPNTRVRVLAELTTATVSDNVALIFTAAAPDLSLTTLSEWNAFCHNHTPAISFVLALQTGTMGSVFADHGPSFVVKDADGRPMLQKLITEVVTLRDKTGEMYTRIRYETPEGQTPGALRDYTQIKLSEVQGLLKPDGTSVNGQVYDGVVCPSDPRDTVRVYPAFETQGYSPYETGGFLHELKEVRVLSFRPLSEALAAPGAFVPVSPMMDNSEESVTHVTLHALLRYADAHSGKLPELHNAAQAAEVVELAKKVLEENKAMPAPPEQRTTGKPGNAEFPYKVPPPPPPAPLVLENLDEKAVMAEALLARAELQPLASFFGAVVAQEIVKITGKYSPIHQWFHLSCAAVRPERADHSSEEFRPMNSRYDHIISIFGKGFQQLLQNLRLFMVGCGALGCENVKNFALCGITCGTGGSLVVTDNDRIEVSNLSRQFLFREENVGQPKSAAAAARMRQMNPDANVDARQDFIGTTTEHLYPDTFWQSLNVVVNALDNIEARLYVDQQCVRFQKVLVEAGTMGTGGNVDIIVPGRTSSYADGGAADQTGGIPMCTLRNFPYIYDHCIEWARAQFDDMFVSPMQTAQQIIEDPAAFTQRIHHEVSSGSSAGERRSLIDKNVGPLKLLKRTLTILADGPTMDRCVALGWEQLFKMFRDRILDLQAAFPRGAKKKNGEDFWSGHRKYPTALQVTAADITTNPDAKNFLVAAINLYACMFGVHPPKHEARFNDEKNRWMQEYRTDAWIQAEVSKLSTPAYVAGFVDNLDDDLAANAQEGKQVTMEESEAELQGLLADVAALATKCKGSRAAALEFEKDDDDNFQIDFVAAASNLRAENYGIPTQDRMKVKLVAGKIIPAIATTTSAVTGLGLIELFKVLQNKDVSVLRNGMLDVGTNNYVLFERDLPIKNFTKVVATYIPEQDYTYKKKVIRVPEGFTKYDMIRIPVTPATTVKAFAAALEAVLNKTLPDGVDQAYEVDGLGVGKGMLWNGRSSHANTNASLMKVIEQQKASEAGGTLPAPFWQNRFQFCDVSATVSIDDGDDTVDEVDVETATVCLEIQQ
Nature of the experiment: Leishmania donovani Ubiquitin Activating Enzyme (LdE1). The format is functional. The conditions noted are these: 30 µM.

In experiment [3] the target is Sialic acid-binding Ig-like lectin 9 (Homo sapiens) (UniProt Q9Y336). Put plainly: Hs-Siglec9 ALPHAscreen SOP 20170721. The conditions noted are these: 10 µM.
The subject of experiment [4] is Trypanosoma cruzi. Nature of the experiment: Trypanosoma cruzi phosphomannomutase and mannose-1-phosphate guanylyltransferase assay. The class given is functional. The settings on record: 10 µM.
For experiment [5], the target named is T2, Arginase-2, mitochondrial (Homo sapiens) (UniProt P78540).
T2 sequence (whole entry): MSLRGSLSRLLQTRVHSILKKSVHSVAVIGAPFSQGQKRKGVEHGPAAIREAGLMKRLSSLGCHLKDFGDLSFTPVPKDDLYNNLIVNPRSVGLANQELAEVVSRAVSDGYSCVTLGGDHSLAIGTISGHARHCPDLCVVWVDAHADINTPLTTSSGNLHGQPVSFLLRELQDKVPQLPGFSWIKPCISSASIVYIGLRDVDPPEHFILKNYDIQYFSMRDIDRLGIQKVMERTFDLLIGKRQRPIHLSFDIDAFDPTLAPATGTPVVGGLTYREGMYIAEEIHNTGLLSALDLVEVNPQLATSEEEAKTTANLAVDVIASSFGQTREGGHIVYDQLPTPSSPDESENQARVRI
Nature of the experiment: in vitro enzyme assay to detect the production of urea directly proportional to the activity of Arginase II. Further: in the data most compounds retested in dose-response had high values. The class given is functional. The conditions noted are these: 33.3 µM.

In experiment [6] the target is T3, Proteasome subunit beta (Trypanosoma cruzi) (UniProt O96673).
T3 sequence (whole entry): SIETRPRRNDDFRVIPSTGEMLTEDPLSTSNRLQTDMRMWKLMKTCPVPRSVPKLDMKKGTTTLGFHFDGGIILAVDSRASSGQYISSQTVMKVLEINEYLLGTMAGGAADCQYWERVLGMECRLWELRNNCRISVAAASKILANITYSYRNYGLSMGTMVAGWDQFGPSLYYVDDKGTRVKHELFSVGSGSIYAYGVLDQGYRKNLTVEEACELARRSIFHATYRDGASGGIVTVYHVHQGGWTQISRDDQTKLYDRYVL
Nature of the experiment: Trypanosoma cruzi proteasome chymotrypsin-like activity (TcProtChymo) assay. Further: in the data most compounds retested in dose-response had high values. The format is functional. The conditions noted are these: 9.37 µM.

The species entered for experiment [7] is Homo sapiens. Nature of the experiment: To identify inhibition of the IFN signalling (Jak-Stat) pathway via expression of an eGFP reporter gene under the control of an IFN-stimulated response element (ISRE) containing MxA promoter. The format is functional. The settings on record: 30 µM.
The target of experiment [8] is T4, Tyrosyl-tRNA synthetase, putative (Trypanosoma cruzi (strain CL Brener)) (UniProt Q4DSP6).
T4 sequence (whole entry): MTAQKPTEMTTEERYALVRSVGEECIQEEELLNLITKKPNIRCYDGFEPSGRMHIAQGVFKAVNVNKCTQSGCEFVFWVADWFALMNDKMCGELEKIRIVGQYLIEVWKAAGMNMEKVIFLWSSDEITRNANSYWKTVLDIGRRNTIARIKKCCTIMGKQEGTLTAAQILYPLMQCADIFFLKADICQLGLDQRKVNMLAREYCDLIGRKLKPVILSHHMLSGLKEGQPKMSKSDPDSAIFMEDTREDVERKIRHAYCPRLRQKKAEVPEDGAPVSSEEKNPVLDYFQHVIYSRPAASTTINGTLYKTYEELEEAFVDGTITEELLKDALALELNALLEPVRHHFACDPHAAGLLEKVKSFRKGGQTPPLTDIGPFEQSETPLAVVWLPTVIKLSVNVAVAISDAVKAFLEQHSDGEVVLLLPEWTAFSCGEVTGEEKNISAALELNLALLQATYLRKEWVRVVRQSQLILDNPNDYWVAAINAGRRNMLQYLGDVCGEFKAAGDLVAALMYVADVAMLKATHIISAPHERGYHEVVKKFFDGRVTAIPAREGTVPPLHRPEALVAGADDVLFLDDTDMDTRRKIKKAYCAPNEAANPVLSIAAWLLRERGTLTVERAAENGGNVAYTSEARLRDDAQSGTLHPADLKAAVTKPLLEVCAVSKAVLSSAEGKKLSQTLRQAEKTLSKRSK
Put plainly: Trypanosoma cruzi tyrosyl tRNA synthetase (TcYRS) _High Tyrosine SOP. Further: in the data most compounds retested in dose-response had high values. The format is functional. The conditions noted are these: 30 µM.

In experiment [9] the target is T4, Tyrosyl-tRNA synthetase, putative (Trypanosoma cruzi (strain CL Brener)). Nature of the experiment: Trypanosoma cruzi tyrosyl tRNA synthetase (TcYRS) SOP. The conditions noted are these: 30 µM. The format is functional.
In experiment [10] the target is Chromo domain-containing protein 1 (Saccharomyces cerevisiae (strain ATCC 204508 / S288c) (Baker's yeast)) (UniProt P32657). Nature of the experiment: ScCHD-1 Enzyme Inhibition Assay. Further: in the data most compounds retested in dose-response had high values. The class given is functional. The settings on record: 30 µM.
Sequence of Chromo domain-containing protein 1 (Saccharomyces cerevisiae (strain ATCC 204508 / S288c) (Baker's yeast)) (P32657 whole entry, the tested form may be a part): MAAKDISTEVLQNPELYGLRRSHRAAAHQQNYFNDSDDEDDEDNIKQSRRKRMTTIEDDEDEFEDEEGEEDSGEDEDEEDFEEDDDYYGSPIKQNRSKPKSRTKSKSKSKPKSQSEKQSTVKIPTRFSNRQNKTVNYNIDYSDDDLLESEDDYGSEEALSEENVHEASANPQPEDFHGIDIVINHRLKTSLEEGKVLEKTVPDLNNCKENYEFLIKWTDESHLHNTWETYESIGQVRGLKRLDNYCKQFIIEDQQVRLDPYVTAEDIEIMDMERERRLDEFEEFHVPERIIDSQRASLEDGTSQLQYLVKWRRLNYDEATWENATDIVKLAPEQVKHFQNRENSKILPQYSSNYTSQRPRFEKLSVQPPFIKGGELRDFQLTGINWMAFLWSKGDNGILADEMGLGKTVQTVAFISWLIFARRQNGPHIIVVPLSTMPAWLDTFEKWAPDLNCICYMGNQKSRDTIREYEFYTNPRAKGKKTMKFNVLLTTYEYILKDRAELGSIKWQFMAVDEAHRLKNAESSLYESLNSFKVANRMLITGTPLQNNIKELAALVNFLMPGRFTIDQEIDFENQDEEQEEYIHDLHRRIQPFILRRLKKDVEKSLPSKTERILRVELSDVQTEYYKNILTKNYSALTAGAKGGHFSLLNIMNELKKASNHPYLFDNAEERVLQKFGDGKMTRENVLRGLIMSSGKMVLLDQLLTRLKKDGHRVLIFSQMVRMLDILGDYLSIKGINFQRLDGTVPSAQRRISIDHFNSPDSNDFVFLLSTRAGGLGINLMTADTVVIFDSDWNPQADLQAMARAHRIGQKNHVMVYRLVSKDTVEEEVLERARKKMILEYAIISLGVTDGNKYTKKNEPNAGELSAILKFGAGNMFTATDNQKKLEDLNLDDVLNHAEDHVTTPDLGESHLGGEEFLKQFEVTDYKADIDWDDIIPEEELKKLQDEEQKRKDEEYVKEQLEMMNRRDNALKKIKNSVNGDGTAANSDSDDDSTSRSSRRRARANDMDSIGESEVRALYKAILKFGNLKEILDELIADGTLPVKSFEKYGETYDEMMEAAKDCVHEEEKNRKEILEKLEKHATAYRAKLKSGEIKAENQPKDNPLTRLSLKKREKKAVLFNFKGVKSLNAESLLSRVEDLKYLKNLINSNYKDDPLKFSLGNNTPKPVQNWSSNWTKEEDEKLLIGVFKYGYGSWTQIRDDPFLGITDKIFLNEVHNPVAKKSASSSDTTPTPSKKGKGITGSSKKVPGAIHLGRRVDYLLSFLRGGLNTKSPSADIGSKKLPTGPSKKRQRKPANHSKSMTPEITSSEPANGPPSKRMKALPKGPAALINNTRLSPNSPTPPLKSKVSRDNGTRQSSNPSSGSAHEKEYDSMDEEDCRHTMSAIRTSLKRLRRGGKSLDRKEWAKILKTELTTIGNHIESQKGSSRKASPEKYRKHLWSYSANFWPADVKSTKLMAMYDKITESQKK

Sequence of Protein translocase subunit SecA (Escherichia coli (strain K12)) (P10408 whole entry): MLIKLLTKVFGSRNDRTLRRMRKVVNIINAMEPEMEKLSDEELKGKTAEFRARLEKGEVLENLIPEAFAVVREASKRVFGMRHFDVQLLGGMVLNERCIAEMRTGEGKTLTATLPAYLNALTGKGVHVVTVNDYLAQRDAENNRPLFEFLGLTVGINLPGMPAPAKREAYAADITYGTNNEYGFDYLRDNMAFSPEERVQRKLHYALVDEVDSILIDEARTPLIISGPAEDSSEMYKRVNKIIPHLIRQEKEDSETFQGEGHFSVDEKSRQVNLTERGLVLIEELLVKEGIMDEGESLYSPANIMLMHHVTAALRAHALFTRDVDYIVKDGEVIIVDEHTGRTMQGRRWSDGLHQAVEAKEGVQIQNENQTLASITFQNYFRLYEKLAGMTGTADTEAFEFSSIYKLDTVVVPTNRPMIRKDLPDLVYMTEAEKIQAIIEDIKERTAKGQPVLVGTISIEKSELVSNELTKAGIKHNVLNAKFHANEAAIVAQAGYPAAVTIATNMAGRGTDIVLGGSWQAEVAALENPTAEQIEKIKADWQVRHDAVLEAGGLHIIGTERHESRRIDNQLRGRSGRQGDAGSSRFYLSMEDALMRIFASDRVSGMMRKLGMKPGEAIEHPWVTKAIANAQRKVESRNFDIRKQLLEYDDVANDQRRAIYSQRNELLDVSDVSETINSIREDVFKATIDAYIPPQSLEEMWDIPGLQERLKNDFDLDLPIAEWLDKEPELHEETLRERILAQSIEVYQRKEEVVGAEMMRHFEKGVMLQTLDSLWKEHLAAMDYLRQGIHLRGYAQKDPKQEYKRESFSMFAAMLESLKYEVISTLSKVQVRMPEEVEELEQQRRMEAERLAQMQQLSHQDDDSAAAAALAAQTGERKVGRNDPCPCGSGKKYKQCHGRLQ
Sequence of Sialic acid-binding Ig-like lectin 9 (Homo sapiens) (Q9Y336 whole entry): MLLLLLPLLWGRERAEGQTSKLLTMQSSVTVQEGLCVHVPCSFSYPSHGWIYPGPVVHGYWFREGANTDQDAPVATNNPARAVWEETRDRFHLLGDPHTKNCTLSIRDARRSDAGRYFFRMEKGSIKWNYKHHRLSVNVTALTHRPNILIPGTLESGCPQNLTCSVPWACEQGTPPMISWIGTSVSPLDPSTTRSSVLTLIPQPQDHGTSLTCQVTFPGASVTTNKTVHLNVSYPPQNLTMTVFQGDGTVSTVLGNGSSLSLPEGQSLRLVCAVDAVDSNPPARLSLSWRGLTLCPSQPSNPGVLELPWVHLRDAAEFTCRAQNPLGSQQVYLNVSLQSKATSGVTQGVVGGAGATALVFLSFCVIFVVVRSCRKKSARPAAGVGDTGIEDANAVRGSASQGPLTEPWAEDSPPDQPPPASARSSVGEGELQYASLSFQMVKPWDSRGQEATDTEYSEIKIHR

`O=C(NC[C@]1(O)CN(Cc2ccccc2F)C[C@H]1O)c1ccccn1`: the Percent Effect was -1.11% in [1]; 12% in experiment [2]; -1.14% in [3]; -2.37% in experiment [4]; 1.33% in experiment [5]; 10.5% in [6]. Further, the Percent Effect is 6.15% in experiment [7], 4.23% in [8], 15% in experiment [9] and -24.1% in experiment [10].
`O=C(CC1CCCC1)N1C[C@@H]2CCN(c3cccnc3)C[C@@H]2C1`: the Percent Effect was -3.01% in experiment [1]; 3.9% in experiment [2]; 3.29% in [3]; -3.94% in experiment [4]; 2.28% in [5]; 19.3% in experiment [6]. The Percent Effect in experiment [7] is 35.3%; in experiment [8], 2.9%; in [9], 0%; in [10], -2.18%.
For the compound `Cc1cc(CN(C)C(=O)c2ccnc(N(C)C)c2)no1`, the Percent Effect was -2.33% in [1]; 8% in [2]; 1.08% in [3]; -5.82% in experiment [4]; 2.22% in [5]; 4.67% in [6]. The Percent Effect in experiment [7] is 9.46%; in experiment [8], 3.68%; in experiment [9] it was 10.3%; in experiment [10], -13.6%.
In the case of `Cc1cnn(CC2CCCN2C(=O)c2ccc(C(N)=O)cn2)c1` (stereo not given), the Percent Effect in experiment [1] is -5%; in [2], 15.4%; in experiment [3], 2.02%; in experiment [4], 5.92%; in [5] it was 2.05%; in experiment [6], 9.47%. The Percent Effect in [7] was 12.1%; in [8], 0.478%; in [9] it was 13.2%; in experiment [10], -6.88%.
Turning to `NCc1cn(-c2ccccc2C(=O)NCc2cccc(Cl)c2)cn1`, the Percent Effect is 0.846% in [1]; 9.33% in [2]; -1.67% in experiment [3]; -7.3% in [4]; 1.33% in experiment [5]; 6.4% in [6]. Moreover, the Percent Effect was -3.19% in experiment [7], 3.17% in [8], 12.5% in experiment [9] and -24.5% in [10].
As to `CCS(=O)(=O)c1ncc(CN(C)Cc2ccccn2)n1CCOC`, the Percent Effect in [1] is -6.13%; in experiment [2], 5.41%; in experiment [3] it was 13.7%; in experiment [4] it was 5.33%; in [5] it was 2.45%; in [6], 5.65%. For the same compound, the Percent Effect was 3.71% in experiment [7], 4.79% in [8], 14.6% in experiment [9] and -2.76% in experiment [10].
Regarding `Fc1ccc(CN2CCC(c3n[nH]c4ncccc34)CC2)cc1F`, the Percent Effect is -7.07% in experiment [1]; 4% in experiment [2]; -2.28% in experiment [3]; -6.11% in experiment [4]; -0.885% in experiment [5]; 3.94% in experiment [6]. Further, the Percent Effect in experiment [7] is 16.9%; in [8], -4.23%; in experiment [9], -5%; in experiment [10] it was -26.5%.

The values above are taken from ChEMBL document CHEMBL3988442, “University of Dundee, Small-Polar-MMV Screening Library” (2021).
